Screening data deposited in PubChem BioAssay by University of Kansas High Throughput Screening Laboratory.
Compounds with a hit are over-represented: about 3.6% of the library has one in this group of screens.
mHTT CaM bind – disrupts binding of mutant huntingtin to calmodulin | P42858 | AlphaScreen His-mHTT/GST-CaM binding, luminescence | inhibition, % at 15 µM | 3.6% of 190,000 active
Target sequence (P42858 whole entry, looked up, change not shown): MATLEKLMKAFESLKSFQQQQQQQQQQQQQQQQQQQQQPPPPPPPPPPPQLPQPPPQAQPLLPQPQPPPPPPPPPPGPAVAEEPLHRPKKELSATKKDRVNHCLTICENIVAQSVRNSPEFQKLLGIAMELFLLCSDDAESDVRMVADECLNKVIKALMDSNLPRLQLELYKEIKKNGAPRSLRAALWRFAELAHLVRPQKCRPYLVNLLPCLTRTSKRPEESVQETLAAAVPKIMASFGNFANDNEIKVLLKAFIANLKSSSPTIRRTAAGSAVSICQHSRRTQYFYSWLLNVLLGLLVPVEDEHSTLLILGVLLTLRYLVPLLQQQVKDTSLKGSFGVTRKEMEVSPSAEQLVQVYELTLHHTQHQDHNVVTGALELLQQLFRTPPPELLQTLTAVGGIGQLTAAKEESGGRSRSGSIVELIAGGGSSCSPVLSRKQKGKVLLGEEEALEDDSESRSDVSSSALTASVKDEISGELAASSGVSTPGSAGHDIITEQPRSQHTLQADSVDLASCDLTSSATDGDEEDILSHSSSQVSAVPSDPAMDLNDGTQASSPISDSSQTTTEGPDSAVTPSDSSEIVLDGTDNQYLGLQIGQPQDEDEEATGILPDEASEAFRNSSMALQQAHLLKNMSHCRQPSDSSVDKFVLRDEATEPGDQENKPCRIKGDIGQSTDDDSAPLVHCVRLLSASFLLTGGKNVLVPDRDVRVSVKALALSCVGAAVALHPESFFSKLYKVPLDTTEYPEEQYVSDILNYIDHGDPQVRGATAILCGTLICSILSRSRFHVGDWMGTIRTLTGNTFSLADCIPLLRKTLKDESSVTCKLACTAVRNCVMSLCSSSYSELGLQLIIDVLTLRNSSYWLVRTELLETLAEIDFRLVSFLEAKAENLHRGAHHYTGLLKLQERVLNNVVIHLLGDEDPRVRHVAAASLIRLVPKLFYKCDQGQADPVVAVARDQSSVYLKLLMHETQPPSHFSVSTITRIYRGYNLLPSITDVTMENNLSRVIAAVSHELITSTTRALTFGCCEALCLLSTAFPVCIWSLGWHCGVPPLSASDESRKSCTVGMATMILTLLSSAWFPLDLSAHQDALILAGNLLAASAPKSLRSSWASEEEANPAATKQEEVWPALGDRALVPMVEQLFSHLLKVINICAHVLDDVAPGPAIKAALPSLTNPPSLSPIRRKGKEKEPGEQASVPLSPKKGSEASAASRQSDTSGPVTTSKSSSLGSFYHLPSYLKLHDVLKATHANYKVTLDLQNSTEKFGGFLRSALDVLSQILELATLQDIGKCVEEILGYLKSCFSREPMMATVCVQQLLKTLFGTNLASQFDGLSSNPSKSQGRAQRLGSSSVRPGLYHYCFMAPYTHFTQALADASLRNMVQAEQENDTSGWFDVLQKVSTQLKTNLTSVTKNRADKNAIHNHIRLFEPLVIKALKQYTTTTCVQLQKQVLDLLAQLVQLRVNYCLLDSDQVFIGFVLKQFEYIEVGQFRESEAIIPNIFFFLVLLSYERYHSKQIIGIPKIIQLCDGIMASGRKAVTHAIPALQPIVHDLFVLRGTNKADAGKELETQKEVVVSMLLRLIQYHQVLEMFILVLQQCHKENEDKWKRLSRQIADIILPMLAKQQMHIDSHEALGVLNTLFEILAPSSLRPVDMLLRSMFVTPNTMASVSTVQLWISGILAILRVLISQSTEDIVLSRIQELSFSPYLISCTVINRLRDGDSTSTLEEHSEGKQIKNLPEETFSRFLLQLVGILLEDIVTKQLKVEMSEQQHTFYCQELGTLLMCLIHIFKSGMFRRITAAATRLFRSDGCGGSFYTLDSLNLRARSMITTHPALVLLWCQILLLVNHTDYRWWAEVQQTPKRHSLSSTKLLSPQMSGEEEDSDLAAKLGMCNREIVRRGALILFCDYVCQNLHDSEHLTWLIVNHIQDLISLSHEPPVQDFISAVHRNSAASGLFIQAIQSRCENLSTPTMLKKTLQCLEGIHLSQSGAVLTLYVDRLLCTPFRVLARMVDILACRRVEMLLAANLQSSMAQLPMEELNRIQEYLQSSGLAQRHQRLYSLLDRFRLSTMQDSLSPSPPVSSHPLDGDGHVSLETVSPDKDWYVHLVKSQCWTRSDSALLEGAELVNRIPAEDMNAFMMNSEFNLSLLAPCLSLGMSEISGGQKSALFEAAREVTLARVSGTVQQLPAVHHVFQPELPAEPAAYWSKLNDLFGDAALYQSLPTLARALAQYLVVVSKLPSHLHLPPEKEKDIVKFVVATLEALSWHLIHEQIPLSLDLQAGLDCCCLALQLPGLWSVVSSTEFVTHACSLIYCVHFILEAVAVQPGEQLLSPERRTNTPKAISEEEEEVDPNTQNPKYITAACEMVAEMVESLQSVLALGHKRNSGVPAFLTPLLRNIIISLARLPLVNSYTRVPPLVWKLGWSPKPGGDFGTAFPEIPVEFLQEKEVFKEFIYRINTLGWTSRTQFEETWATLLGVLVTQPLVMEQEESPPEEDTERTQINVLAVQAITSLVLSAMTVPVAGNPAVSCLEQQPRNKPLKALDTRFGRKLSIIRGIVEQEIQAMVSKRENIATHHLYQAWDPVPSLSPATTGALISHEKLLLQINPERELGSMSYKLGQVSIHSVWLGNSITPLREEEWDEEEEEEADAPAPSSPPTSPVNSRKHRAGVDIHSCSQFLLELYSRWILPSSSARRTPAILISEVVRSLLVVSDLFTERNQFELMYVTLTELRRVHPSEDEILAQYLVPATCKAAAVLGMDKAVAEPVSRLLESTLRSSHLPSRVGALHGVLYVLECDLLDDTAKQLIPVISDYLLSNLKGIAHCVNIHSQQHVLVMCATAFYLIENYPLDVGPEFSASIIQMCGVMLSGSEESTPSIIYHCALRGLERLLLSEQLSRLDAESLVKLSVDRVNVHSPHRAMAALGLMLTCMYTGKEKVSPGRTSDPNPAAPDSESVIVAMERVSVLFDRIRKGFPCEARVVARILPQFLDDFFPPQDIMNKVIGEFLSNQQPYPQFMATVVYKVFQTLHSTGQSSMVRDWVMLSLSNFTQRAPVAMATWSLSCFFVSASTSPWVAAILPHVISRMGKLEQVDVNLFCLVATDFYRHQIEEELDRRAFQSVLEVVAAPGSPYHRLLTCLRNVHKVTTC
Pf apPOL block – Pf-apPOL DNA polymerase inhibition; AID 1794808; 0.25% of 210,000 active; Recombinant Pf-apPOL, molecular beacon fluorescence, 1.5 h; inhibition, % at 10 µM
A number is an active result; ! = a repeat was not active. Rule as the data show it: active = inhibition above about 50%; inactive = the rest.

Screening Cc1ccc(S(=O)(=O)Nc2cc(S(=O)(=O)O)c(N)c3c2C(=O)c2ccccc2C3=O)cc1 returned mHTT CaM bind 79 and Pf apPOL block inactive.
`CCOc1cccc2c1NC(c1ccc(C(=O)O)cc1)C1CC=CC21` (stereo not drawn) gave mHTT CaM bind 63 and Pf apPOL block inactive.
For C=CCNC(=O)C1CC(c2cccc(C)c2)CN(C(=O)NCC)C1 (stereo not drawn) the results were mHTT CaM bind inactive and Pf apPOL block inactive.
COc1ccc(Cl)cc1NC(=O)c1ccc(C)cc1Cl was read as mHTT CaM bind inactive and Pf apPOL block inactive.
COCCn1cc2c3c(cccc31)CN(C(=O)COc1cccc(C)c1)CC2 was read as mHTT CaM bind inactive and Pf apPOL block inactive.
Screening CCC[C@H]1[C@@H](OC(=O)Oc2ccc([N+](=O)[O-])cc2)CC[C@@]23CCCN2C(=O)CCC[C@@H]13 returned mHTT CaM bind 58 and Pf apPOL block inactive.
For c1ccc(CSc2nc3ccccc3n3nnnc23)cc1 the results were mHTT CaM bind inactive and Pf apPOL block inactive.
For C#CCOc1ccc(/C=C2\C(=O)ON=C2C)cc1OCC the results were mHTT CaM bind 51.0 and Pf apPOL block inactive.
For O=C(O)C1CSC(c2cc(Cl)cc(Cl)c2O)N1 (stereo not drawn) the results were mHTT CaM bind 91 and Pf apPOL block inactive.
For O=C(NC1CC2CC1CN2S(=O)(=O)c1ccc2c(c1)CCCC2)c1cccs1 (stereo not drawn) the results were mHTT CaM bind inactive and Pf apPOL block inactive.
Screening Cn1cc(C(c2ccc(Br)o2)c2cn(C)c3ccccc23)c2ccccc21 returned mHTT CaM bind inactive and Pf apPOL block inactive.
For CSc1nnc2c(n1)OC(c1ccc(Br)cc1)N(C(C)=O)c1ccccc1-2 (stereo not drawn) the results were mHTT CaM bind 75 and Pf apPOL block inactive.
`COCC(=O)N1CCCC2(C1)Nc1ccccc1NC2=NC1CCCC1` (stereo not drawn) gave mHTT CaM bind inactive and Pf apPOL block inactive.
`O=C(CN1C(=O)c2ccccc2C1=O)Nc1ccc(Cl)c([N+](=O)[O-])c1` gave mHTT CaM bind inactive and Pf apPOL block inactive.
For Cc1cccc(N2CCN(Cc3ccc(-c4ccccc4[N+](=O)[O-])o3)CC2)c1C the results were mHTT CaM bind 59 and Pf apPOL block inactive.
CCCNC(=O)c1ccc(N2CCNC(c3ccccc3)C2)nc1 (stereo not drawn) was read as mHTT CaM bind inactive and Pf apPOL block inactive.
Screening COc1cccc(CN2CCc3c(cc(C(=O)Nc4cccc(C)c4C)n3C)C2)c1 returned mHTT CaM bind inactive and Pf apPOL block inactive.
`Cc1ccc(C(=O)N2CCC(c3nc4ccncc4n3C(C)C)C2)c(C)c1` (stereo not drawn) gave mHTT CaM bind inactive and Pf apPOL block inactive.
For COc1cccc(-c2cc3n(n2)CCCN(C(=O)c2ccncc2)C3)c1 the results were mHTT CaM bind inactive and Pf apPOL block inactive.
For CCn1cnnc1C1CCCCN1C(=O)CCc1c(C)nn(C)c1C (stereo not drawn) the results were mHTT CaM bind inactive and Pf apPOL block inactive.
For CCCCC[C@@H](C)N1C[C@H](COCc2ccccc2)Oc2cc(N3CC[C@@H](N(C)C)C3)ccc2S1(=O)=O the results were mHTT CaM bind inactive and Pf apPOL block inactive.
For Cc1ccccc1OCc1ccc(-c2nc(C#N)c(NCc3cccnc3)o2)o1 the results were mHTT CaM bind 54 and Pf apPOL block inactive.
c1ccc(-n2ncc3c2-c2[nH]c4ccccc4c2CC3)cc1 was read as mHTT CaM bind 92.7 and Pf apPOL block inactive.
Brc1cccc(CN2CCc3nc(N4CCCC4)ncc3C2)c1 was read as mHTT CaM bind 100 and Pf apPOL block inactive.
For Cn1nc(C(=O)NCc2ccc3c(c2)OCO3)c2c1CCN(C(=O)c1ccc(F)cc1)C2 the results were mHTT CaM bind 51.2 and Pf apPOL block inactive.
For Cc1cccc(NC2=C(NCCO)C(=O)c3ccccc3C2=O)c1 the results were mHTT CaM bind 74 and Pf apPOL block inactive.
For COc1cc(C(=O)N2CCC(n3c(-c4ccoc4)nc4cccnc43)C2)ccc1C (stereo not drawn) the results were mHTT CaM bind inactive and Pf apPOL block inactive.
`CNc1ccc([N+](=O)[O-])cc1-n1cc2c(c1-c1ccccc1)c(=O)n(C)c(=O)n2C` gave mHTT CaM bind inactive and Pf apPOL block 65.
For O=[N+]([O-])c1ccc(N2CCc3ccccc32)c([N+](=O)[O-])c1 the results were mHTT CaM bind 56.0 and Pf apPOL block inactive.
Cc1ccc(C)c(N2CCN(C(=O)C3CCN(c4ccncc4)CC3)CC2)c1 was read as mHTT CaM bind inactive and Pf apPOL block inactive.
For CCC(C)NC(=O)c1cnn2c(C)c(Cc3ccc(Cl)cc3)c(C)nc12 (stereo not drawn) the results were mHTT CaM bind inactive and Pf apPOL block inactive.
For O=C1NN(c2ccc(Cl)c(Cl)c2)C(=O)/C1=C/c1ccc(-c2cccc(C(=O)O)c2)o1 the results were mHTT CaM bind inactive and Pf apPOL block inactive.
Screening O=S(=O)(c1cccc(Cl)c1)N1CCC(CN2CCCCC2)CC1 returned mHTT CaM bind inactive and Pf apPOL block inactive.
CCS(CC)=NS(=O)(=O)c1ccc([N+](=O)[O-])cc1 was read as Pf apPOL block inactive.
Screening O=C1CCC(=O)N1c1ccccc1N1CCOCC1 returned Pf apPOL block inactive.
`COc1ccccc1CNc1ccc2cn[nH]c2c1` gave mHTT CaM bind inactive and Pf apPOL block inactive.
COc1ccc(C)cc1NCc1ccccc1C was read as mHTT CaM bind 81.0 and Pf apPOL block inactive.
`N#CC1=C(N)OC2=C(C(=O)CC(c3ccccc3)C2)C1c1ccccc1F` (stereo not drawn) gave mHTT CaM bind inactive and Pf apPOL block inactive.
For Cc1ccc(NC(=O)c2[nH]c3cc(C)sc3c2CN2CCOCC2)c(F)c1 the results were mHTT CaM bind inactive and Pf apPOL block inactive.
Screening O=C(O)c1cc(Cl)c(Cl)cc1C(=O)Nc1cccnc1 returned mHTT CaM bind inactive and Pf apPOL block 54.7.
O=C(Cc1cccs1)N1CCc2c(nc(-c3ccc(F)cc3)[nH]c2=O)C1 was read as mHTT CaM bind inactive and Pf apPOL block inactive.
COC(=O)c1ccc(=O)oc1 was read as mHTT CaM bind inactive.
`O=C(CSc1nnc(Cn2ccc(=O)[nH]c2=O)o1)Nc1ccccc1C(=O)O` gave mHTT CaM bind inactive and Pf apPOL block inactive.
Screening Cn1c(=O)c2cn(-c3cccc([N+](=O)[O-])c3)cc2n(C)c1=O returned mHTT CaM bind inactive and Pf apPOL block inactive.
Screening CCCNC(=O)N1CCCC1c1nc(-c2ccccc2)no1 (stereo not drawn) returned mHTT CaM bind inactive and Pf apPOL block inactive.
Screening Cc1ccc(C2SCC(=O)N2c2ccc(Cl)cc2)cc1 (stereo not drawn) returned mHTT CaM bind inactive and Pf apPOL block inactive.
NC(=S)N/N=C/c1cc(Cl)cc(Cl)c1O was read as mHTT CaM bind active.
`Cc1nc(Nc2ccccn2)sc1C(=O)N1CCN(c2ccccc2F)CC1` gave mHTT CaM bind 59 and Pf apPOL block inactive.
`COc1cccc(NC(=O)C2CC(=O)N(c3ccc4c(c3)CCN4C(=O)C3CC3)C2)c1` (stereo not drawn) gave mHTT CaM bind inactive and Pf apPOL block inactive.
